Assay results taken from PubChem BioAssay AID1850 (Southern Research Specialized Biocontainment Screening …, 2009).
Among all 310,000 compounds or so, about 1,000 (0.32%) were called active. A selection follows. Entries with a potency or affinity are not part of this list. Unmarked numbers belong to inactive results. How the calls were made is not given here.

Experiment: Inhibition of PhoP regulon, Salmonella typhi GFP reporter cells, confirmation, 4 h (AID 1850);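 further: 0% = induced wells with vehicle and 100% = uninduced wells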
Conditions: Salmonella Typhi PhoP-promoter GFP reporter, fluorescence, at 50 µM, stronger effect = higher value
Compound `O=C(O)CNC(=O)C1COc2ccccc2O1` (stereo unspecified) has an inhibition of 8.95%.
`COCCCn1c(C23CC4CC(CC(C4)C2)C3)n[nH]c1=S` showed an inhibition of -6.32%.
`Fc1ccc(CCNCc2ccc(Br)cc2)cc1` gave an inhibition of -3.63%.
Compound `C1N2CN3CN1CN(C2)C3` has an inhibition of -6.24%.
Compound `O=C(CSc1nnnn1C1CCCC1)N1CCCc2ccccc21` has an inhibition of 11.7%.
Compound `COc1ccccc1OCCC(=O)OCC(=O)c1[nH]c(C)c(C(C)=O)c1C` has an inhibition of 10.1%.
For `O=C(NCN1CCN(c2ccccc2F)CC1)c1ccccc1`, the inhibition was 0.63%.
Work on `C/C(=N\NC(=O)C1CC1)c1ccc(Cl)c(Cl)c1` yielded an inhibition of 5.7%.
With `NCC(=O)c1cccc2ccc[n+]([O-])c12` the inhibition was -7.72%.
In the case of `C[n+]1cccc2c(Br)ccc([O-])c21`, the inhibition is reported as 4.86%.
`O=C(CSc1n[nH]c(=O)[nH]c1=O)c1ccccc1[N+](=O)[O-]` gave an inhibition of -3.6%.
`CCN(Cc1cc2ccccc2[nH]c1=O)C(=O)c1cccnc1` gave an inhibition of 1.33%.
`COc1ccc(C2(CNC(=O)/C=C\c3ccco3)CCCC2)cc1OC` gave an inhibition of -2.04%.
Compound `O=C(COc1ccccc1)NNC(=S)NC(=O)c1ccccc1` has an inhibition of 12.9%.
In the case of `COC(=O)c1ccccc1NC(=S)NC(=O)COc1ccccc1`, the inhibition is reported as 10.9%.
For `CC(C)(C)c1ccc(C(=O)NC(=S)NNC(=O)COc2ccccc2)cc1`, the inhibition was -4.42%.
Compound `Cc1ccccc1C(=O)NNC(=S)NC(=O)c1ccccc1` has an inhibition of -2%.
With `CCc1ccc(NC(=S)Nn2cnnc2)cc1` the inhibition was 3.78%.
For `CCn1cc(C(=O)c2ccccc2)c2ccccc21`, the inhibition was -2.86%.
`COc1ccc(/C=C/C(=O)Nc2ccc(-c3nnc4n3CCCCC4)cc2)c(OC)c1` showed an inhibition of 5.23%.
`CC(=O)OC(C(=O)NCc1ccco1)c1ccncc1` (stereo unspecified) showed an inhibition of -8.42%.
With `Cc1c(CCOC(=O)CC23CC4CC(CC(C4)C2)C3)sc[n+]1CC(=O)c1ccc(Br)cc1` the inhibition was -0.11%.
In the case of `Cc1c(CCOC(=O)c2ccccc2)sc[n+]1CC(=O)c1ccc(Br)cc1`, the inhibition is reported as -8.05%.
Compound `O=C(Nc1nc(-c2cccc([N+](=O)[O-])c2)cs1)c1cccc([N+](=O)[O-])c1C(=O)O` has an inhibition of 5.24%.
With `O=C(NC1CCCCCCC1)C1CCN(S(=O)(=O)N2CCCC2)CC1` the inhibition was 11%.
In the case of `O=C(CSc1nc2ccccc2[nH]1)Nc1ccc(F)cc1`, the inhibition is reported as 0.68%.
For `O=C(CSc1nc2ccccc2[nH]1)Nc1ccccc1F`, the inhibition was -4.68%.
`Cc1ccc(NS(=O)(=O)c2ccc3c(c2)NC(=O)CCS3)c(Br)c1` gave an inhibition of 1.1%.
In the case of `NC(=O)/C=C/C(=O)Nc1ccc(Cl)cc1`, the inhibition is reported as 5%.
Work on `COc1ccc(/C=C/C(=O)NC(=S)NNC(=O)c2cccnc2)cc1` yielded an inhibition of -4.83%.
With `CC(C)NC(=S)NC(=O)/C=C/c1ccc(F)cc1` the inhibition was -3.22%.
For `O=C(/C=C/c1ccc(F)cc1)NC(=S)NC1CCCCC1`, the inhibition was 2.79%.
In the case of `CC(/C=C/c1ccccc1)=N/NC(=O)c1cnccn1`, the inhibition is reported as 1.54%.
Work on `O=C(/C=C/c1ccccc1)NC(=S)NNC(=O)c1cccnc1` yielded an inhibition of 4.06%.
For `COc1ccc(/C=C/C(=O)NC(=S)NNC(=O)c2cc(OC)c(OC)c(OC)c2)cc1`, the inhibition was 4.25%.
`NC(=O)c1nsc(C(=O)N(c2ccc3c(c2)OCO3)C(C(=O)NCC2CCCO2)c2ccc(F)cc2)c1N` (stereo unspecified) gave an inhibition of 6.99%.
With `CSCCC(NS(=O)(=O)c1cc(C(=O)O)ccc1Cl)C(=O)O` (stereo unspecified) the inhibition was -1.99%.
For `C=CCNC(=O)c1oc2ccc(S(=O)(=O)N3CCCCC3)cc2c1C`, the inhibition was 0.5%.
For `CCN(CC)CCCNC(=O)C1CCN(c2ncnc3c2sc2cccc(F)c23)CC1`, the inhibition was 3.1%.
Work on `COc1ccc(Nc2nc(NN)nc(Nc3ccc(OC)cc3)n2)cc1` yielded an inhibition of -3.28%.
Compound `COc1c2n(C)ccc3c-2n(c(=O)c1=O)c1ccccc31` has an inhibition of 17.2%.
With `O=S(=O)(NCCSc1ccc(Cl)cc1)c1ccc2c(c1)OCCO2` the inhibition was -8.59%.
Work on `COc1cc(Cl)ccc1OCc1cc(C(=O)N2CCCCCCC2)no1` yielded an inhibition of -27.8%.
Work on `CC1(c2nnc(-c3ccc(F)cc3)o2)CC(c2ccc([N+](=O)[O-])cc2)=NO1` (stereo unspecified) yielded an inhibition of 3.35%.
`Fc1ccc(CNCCc2c[nH]c3ccccc23)cc1` showed an inhibition of 11.8%.
In the case of `CCNCc1ccc(OCc2ccccc2F)c(OC)c1`, the inhibition is reported as -10.1%.
`COc1cccc(CNCCc2c[nH]c3ccccc23)c1OCc1ccc(F)cc1` showed an inhibition of -6.02%.
In the case of `COc1cc(CNCCCCO)ccc1OCc1ccccc1F`, the inhibition is reported as -5.61%.
Work on `Cc1cccnc1NC(=O)CCc1nnc2ccc(N3CCC4(CC3)OCCO4)nn12` yielded an inhibition of 3.16%.
`Oc1ccc2ccccc2c1CNc1ccc(Br)cn1` gave an inhibition of -4.93%.
Work on `CC(C)c1nn(-c2cc(C(F)(F)F)ccn2)c(=O)o1` yielded an inhibition of 1.48%.
`CCOC(=O)c1cccc(NC(=O)c2cc(C)nn2-c2ccccc2)c1` gave an inhibition of 8.61%.
For `Cc1ccc(NC(=O)C[n+]2cc(-c3ccccc3)n3c2CCC3)c(C)c1`, the inhibition was 19.1%.
With `Cc1ccc(NC(=O)C[n+]2cc(-c3ccc(C)cc3)n3c2CCC3)cc1` the inhibition was 14.9%.
In the case of `Cc1ccccc1NC(=O)C[n+]1cc(-c2ccccc2)n2c1CCC2`, the inhibition is reported as -9.34%.
For `Cc1ccc(-c2c[n+](CC(=O)Nc3ccccc3C)c3n2CCC3)cc1`, the inhibition was 5.92%.
In the case of `Cc1cccc(C)c1NC(=O)C[n+]1cc(-c2ccccc2)n2c1CCC2`, the inhibition is reported as -8.77%.
For `Cc1ccc(NC(=O)C[n+]2cc(-c3ccccc3)n3c2CCC3)cc1`, the inhibition was 10%.
With `O=C(C[n+]1cc(-c2ccc(Cl)cc2)n2c1CCC2)Nc1nc(-c2ccc(F)cc2)cs1` the inhibition was -19%.
Work on `O=C(C[n+]1cc(-c2ccccc2)n2c1CCC2)Nc1nc(-c2ccccc2)cs1` yielded an inhibition of -3.98%.
Work on `Cc1ccc(C(=O)CSc2nc(C)cc(C)c2C(N)=O)cc1` yielded an inhibition of 12.8%.
`Cc1ccc(C(=O)N2N=C(c3cccc(NS(C)(=O)=O)c3)CC2c2cccs2)cc1` (stereo unspecified) gave an inhibition of -10.1%.
Work on `Cc1ccc(Cl)cc1NC(=O)C(=O)N/N=C/c1ccc2c(c1)OCO2` yielded an inhibition of -4.53%.
Compound `COc1cccc(/C=C/C(=O)NCc2ccc(S(N)(=O)=O)cc2)c1` has an inhibition of -0.15%.
For `CCOC(=O)c1c(NC(=O)Cn2ccsc2=N)sc(C)c1C`, the inhibition was 14.8%.
With `Cc1ccc(CSc2nnc(-c3ccncc3)n2C)cc1` the inhibition was -10.9%.
For `O=C(NC1CCCCCC1)c1ccc(Br)o1`, the inhibition was -0.61%.
Compound `Cc1cc(NC(=O)CCC(=O)N(CC(=O)NC2CCCC2)c2ccc(Cl)c(Cl)c2)no1` has an inhibition of 14.6%.
Work on `Cc1cccc(C(=O)NCC(=O)OCC(=O)NC2CCCCCCC2)c1` yielded an inhibition of 0.27%.
Work on `O=C(C[n+]1cc(-c2ccc(F)cc2)n2c1CCC2)Nc1nc(-c2ccccc2)cs1` yielded an inhibition of 0.35%.
In the case of `Cc1ccc(-c2c[n+](CC(=O)Nc3c(C)cccc3C)c3n2CCC3)cc1`, the inhibition is reported as -24.6%.
`O=C(C[n+]1cc(-c2ccc(F)cc2)n2c1CCC2)Nc1nc(-c2ccc(F)cc2)cs1` gave an inhibition of -2.82%.
`Cc1ccc(-c2c[n+](CC(=O)Nc3nc(-c4ccc(F)cc4)cs3)c3n2CCC3)cc1` showed an inhibition of -3.86%.
In the case of `CCOC(=O)C(C)c1ccc2cc(OC)ccc2c1` (stereo unspecified), the inhibition is reported as -2.05%.
`Cc1cc(C)c2c(c1)/C(=N/NC(=O)c1cc(C)oc1C)CCC2` showed an inhibition of -3.06%.
`CN(C)c1ccnc2sc3c(SCc4ccc(Cl)cc4)ncnc3c12` gave an inhibition of -7.49%.
Work on `CC(C)n1c(SCc2ccc(Cl)cc2)nc2c1c(=O)[nH]c(=O)n2C` yielded an inhibition of -4.82%.
`CN(C)CCN(C(=O)c1ccc(S(=O)(=O)N2CCCC2)cc1)c1nc2ccc(Br)cc2s1` showed an inhibition of 0.55%.
Work on `O=C(CC1NCCc2ccccc21)Nc1ccc(Cl)cc1` (stereo unspecified) yielded an inhibition of 8.21%.
`O=C(CC1NCCc2ccccc21)Nc1ccccc1` (stereo unspecified) gave an inhibition of 7.99%.
With `Cc1cc(NCCO)nc(N2CCOCC2)n1` the inhibition was 4.73%.
`Cc1c(Br)cc(C(=O)O)c(C)c1C` gave an inhibition of 7.99%.
`COc1cc(C(=O)Nc2ccc(C)cc2C(NCC(=O)NN)c2ccccc2)cc(OC)c1OC` (stereo unspecified) showed an inhibition of -8.05%.
`Nn1c(-c2ccccc2)cc(-c2ccccc2)cc1=O` showed an inhibition of -2.08%.
With `O=c1cc(-c2ccccc2)cc(-c2ccccc2)n1CCO` the inhibition was 6.95%.
Compound `CN(C)c1ccc(/C=[N+](\[O-])C2N(c3ccccc3)C(=S)SC2(C)C)cc1` (stereo unspecified) has an inhibition of -5.4%.
`COc1cc(C2c3c(oc4ccccc4c3=O)C(=O)N2CCN2CCOCC2)cc(OC)c1OC` (stereo unspecified) gave an inhibition of -13.4%.
`c1ccc2cc(OCCCn3ccnc3)ccc2c1` showed an inhibition of -0.84%.
For `Clc1ccccc1OCCCn1ccnc1`, the inhibition was -8.4%.
`COc1ccc2nc(SCC(=O)Nc3ccccc3C#N)[nH]c2c1` gave an inhibition of -8.31%.
`Cc1ccc(-n2nc3c(=S)[nH]nc(C)c3c2C)cc1` showed an inhibition of 2.54%.
`COc1cccc(C(=O)Nc2ccc(C(=O)c3ccncc3)cc2)c1` gave an inhibition of -15.6%.
`CCC(C)NC(=O)CSc1nnc(-c2c[nH]c3ccccc23)o1` (stereo unspecified) gave an inhibition of 7.49%.
Compound `COc1ccc(Nc2ncnc3ccccc23)cc1` has an inhibition of -1.42%.
`COc1ccc(Nc2nc(-c3ccccc3)nc3ccccc23)cc1` gave an inhibition of 6.48%.
Compound `COc1ccc(Nc2cccc3ccccc23)cc1` has an inhibition of -1.63%.
Work on `Cc1ccc(O)c(Nc2nc(-c3ccccc3)nc3ccccc23)c1` yielded an inhibition of 8.76%.
Compound `Cc1ccc(O)c(Nc2ncnc3ccccc23)c1` has an inhibition of 3.94%.
For `COc1ccccc1Nc1c2c(nc3ccccc13)CCC2`, the inhibition was 0.56%.
`COc1cc(Nc2c3ccccc3nc3ccccc23)cc(OC)c1OC` showed an inhibition of -7.36%.
Compound `COc1ccc(OC)c(Nc2c3ccccc3nc3ccccc23)c1` has an inhibition of -13.7%.
